Results: PubChem BioAssay AID1159580 (chemical genetic matrix, 2015)
Out of some 5,500 compounds screened, about 2,000 (36%) were called active. Another 18% or so got no clear call; they are omitted. Rule as the data show it: active = normalized growth mostly below about 0.91 (no sharp cut-off); inconclusive = no clear call, values can overlap the other calls; inactive = mostly above about 0.92. The list shows a part of the results.

Experiment: chemical genetic growth profiling, strain panel (AID 1159580);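 also: tested at 20 µM; growth read once vehicle control cultures reached saturation at 30 °C; 1 = growth at the plate median or of vehicle wells; lower values mean less growth of the strain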
Conditions: growth OD
[1] = S. cerevisiae deletion strains, locus YAL013W, strain DEP1, stronger effect = lower value
[2] = S. cerevisiae deletion strains, locus YBR229C, strain ROT2, stronger effect = lower value
[3] = S. cerevisiae deletion strains, locus YDL101C, strain DUN1, stronger effect = lower value
[4] = S. cerevisiae deletion strains, locus YDL134C, strain PPH21, stronger effect = lower value
[5] = S. cerevisiae deletion strains, locus YDR150W, strain NUM1, stronger effect = lower value
[6] = S. cerevisiae deletion strains, locus YEL061C, strain CIN8, stronger effect = lower value
[7] = S. cerevisiae deletion strains, locus YGR078C, strain PAC10, stronger effect = lower value
[8] = S. cerevisiae deletion strains, locus YHR030C, strain SLT2, stronger effect = lower value
[9] = S. cerevisiae deletion strains, locus YHR087W, strain rtc3, stronger effect = lower value
[10] = S. cerevisiae deletion strains, locus YJR075W, strain HOC1, stronger effect = lower value
[11] = S. cerevisiae deletion strains, locus YLR039C, strain RIC1, stronger effect = lower value
[12] = S. cerevisiae deletion strains, locus YLR058C, strain SHM2 (second series), stronger effect = lower value
[13] = S. cerevisiae deletion strains, locus YLR085C, strain ARP6, stronger effect = lower value
[14] = S. cerevisiae deletion strains, locus YLR262C, strain YPT6, stronger effect = lower value
[15] = S. cerevisiae deletion strains, locus YML094W, strain GIM5, stronger effect = lower value
[16] = S. cerevisiae deletion strains, locus YMR219W, strain ESC1, stronger effect = lower value
[17] = S. cerevisiae deletion strains, locus YMR263W, strain SAP30, stronger effect = lower value
[18] = S. cerevisiae deletion strains, locus YMR307W, strain GAS1, stronger effect = lower value
[19] = S. cerevisiae deletion strains, locus YNL153C, strain GIM3, stronger effect = lower value
[20] = S. cerevisiae deletion strains, locus YNL298W, strain CLA4 (second series), stronger effect = lower value
[21] = S. cerevisiae deletion strains, locus YNL322C, strain KRE1, stronger effect = lower value
[22] = S. cerevisiae deletion strains, locus YNR030W, strain Alg12, stronger effect = lower value
[23] = S. cerevisiae deletion strains, locus YOL006C, strain TOP1, stronger effect = lower value
[24] = S. cerevisiae deletion strains, locus YPL055C, strain LGE1, stronger effect = lower value
[25] = S. cerevisiae deletion strains, locus YPL241C, strain CIN2, stronger effect = lower value
[26] = S. cerevisiae deletion strains, locus YPR135W, strain CTF4, stronger effect = lower value
[27] = S. cerevisiae strains, strain wild type, stronger effect = lower value

Measured: normalized growth

CCc1cccc(C)c1NC(=O)N1CCN(C(=O)OC(C)(C)C)CC1
inactive: [1] 0.992 | [2] 0.99 | [3] 0.987 | [4] 1.01 | [5] 1.03 | [6] 1.01 | [7] 1 | [8] 1.01 | [9] 0.995 | S. cerevisiae deletion strains, locus YJR043C, strain POL32, stronger effect = lower value 1 | [10] 0.988 | [11] 1.04 | [12] 0.99 | [13] 1 | [14] 0.984 | [15] 0.991 | [16] 0.984 | [17] 1.01 | [18] 1.05 | [19] 0.994 | [20] 1.02 | [21] 0.999 | [22] 1.01 | [23] 1.01 | [24] 0.987 | [25] 1.03 | [26] 1.01 | [27] 1

CC(N)=NCc1cccc(CN)c1
inactive: [1] 1.02 | S. cerevisiae deletion strains, locus YAL040C, strain CLN3, stronger effect = lower value 1.01 | S. cerevisiae deletion strains, locus YCL061C, strain MRC1 (second series), stronger effect = lower value 1.01 | [5] 1.01 | S. cerevisiae deletion strains, locus YDR363W, strain ESC2, stronger effect = lower value 1.02 | S. cerevisiae deletion strains, locus YER002W, strain NOP16, stronger effect = lower value 1.03 | [18] 1.03 | S. cerevisiae deletion strains, locus YNL175C, strain NOP13, stronger effect = lower value 1.02 | S. cerevisiae deletion strains, locus YNL197C, strain WHI3, stronger effect = lower value 1 | S. cerevisiae deletion strains, locus YNL224C, strain SQS1, stronger effect = lower value 1 | S. cerevisiae deletion strains, locus YOR083W, strain WHI5 (second series), stronger effect = lower value 0.996 | [25] 1.01

CCSC(SCC)[C@H](O)[C@@H](O)[C@H](O)CO
inactive: [1] 0.976 | [2] 0.992 | [3] 0.993 | [4] 1.01 | [5] 0.995 | [6] 0.998 | [7] 0.981 | [8] 0.939 | [9] 0.98 | [10] 0.994 | [11] 0.992 | [12] 0.993 | [13] 1.05 | [14] 0.904 | [15] 1.02 | [16] 1 | [17] 0.994 | S. cerevisiae deletion strains, locus YNL128W, strain TEP1, stronger effect = lower value 1 | [19] 0.988 | [20] 0.988 | [21] 0.985 | [22] 0.992 | [23] 1.01 | [24] 1 | [25] 1.04 | [26] 0.922 | [27] 0.992
